Compound activity: PubChem, Broad Institute
Tg IFNy HTS: inhibitors of Toxoplasma gondii growth with IFN-gamma; 69,000 tested, 3.8% active; activity change, negative = inhibition, % (no concentration beside the values); Toxoplasma gondii growth in IFN-gamma-treated host cells; active compounds read low; AID 1259416; in the data active = activity change below about -70%, passing the limit was not always enough;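 note: host cells are HeLa cells infected with Toxoplasma gondii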
Of the large screens only hits and unclear results are named; the others gave an inactive call; ! = a repeat was not active. This is one part of a sample in which hits are shown more often than they occur.

Cc1occc1C(=O)N1C[C@H]2CN(c3cncnc3)C(=O)[C@@H]2C1	none
COc1cc(CN(Cc2ccccc2)CC2CCCO2)cc(OC)c1OC (centres undefined)	none
c1cc(-n2cnnc2)cc(-n2cnc3ccccc32)c1	none
COc1ccccc1-c1nc(C)c(-c2ccc(SCc3ccc(C(F)(F)F)cc3)nn2)s1	none
CCN(CCCNC(=O)C1=C(C)C(=O)OC12CCN(S(C)(=O)=O)CC2)Cc1ccccc1	none
Cc1cccc(S(=O)(=O)N2CCCn3cnc(CN4CCCC4=O)c3C2)c1	none
C[C@@H]1CN([C@@H](C)CO)C(=O)c2cccc(NS(=O)(=O)c3ccc(F)cc3)c2O[C@H]1CN(C)Cc1ccc(Cl)c(Cl)c1	none
O=C(NCc1coc(-c2ccccc2)n1)c1cccc2ccnn12	Tg IFNy HTS -80
Cc1cc(N2CCC3(CCCO3)CC2)c2ccccc2n1	none
COc1ccc(C#Cc2cccc(-c3nc(C(=O)Nc4ccc(-c5ccccc5)cc4)cc4c3[C@@H](CCO)N(S(=O)C(C)(C)C)C4)c2)cc1OC (some centres undefined)	Tg IFNy HTS -71
COC(=O)C(Cc1csc2ccc(Cl)cc12)NC(=O)c1ccc(C(F)(F)F)cc1 (centres undefined)	none
CCOc1cccc(C2c3[nH]c4ccccc4c3CCN2C(=O)COC)c1 (centres undefined)	none
O=c1cc(Nc2cccc(C(F)(F)F)c2)nc[nH]1	Tg IFNy HTS -103
CCc1nc(SCC(=O)N2c3ccccc3Sc3ccccc32)c2ccccc2n1	Tg IFNy HTS -82
COCCO[C@@H]1C[C@@H]2CN(C(=O)c3cnccn3)CCN2C1	none
Cc1csc2c(N3CCC(O)(CO)CC3)ncnc12	none
N#Cc1cccc(N2CCCC3(C2)CN(c2nncs2)CCO3)c1 (centres undefined)	none
CCC1=NC2(CCC(C(=O)Nc3cnccc3C)CC2)C(=O)N1C (centres undefined)	none
COCCNC(=O)c1ccc(-c2nc(CN3CCN(c4ccccc4)CC3)c(C)o2)cc1	none
COc1ccc(S(=O)(=O)N(C)C[C@@H]2Oc3c(NC(=O)c4nc5ccccc5s4)cccc3C(=O)N([C@H](C)CO)C[C@H]2C)cc1	none
Cn1c(=O)c2c(ncn2CC(=O)OCC(=O)c2ccc(F)cc2)n(C)c1=O	none
Cc1cc2oc(=O)cc(C)c2cc1NC(=O)c1cnc(CN2CCCC2)s1	none
Nc1nc(NCCc2ccc(O)cc2)nc2nc(-c3ccco3)nn12	Tg IFNy HTS -80
COc1ccc(C(=O)c2sc(=S)n(-c3ccccc3)c2N)cc1	none
COC(=O)c1c(NCc2ccc(OC)c(OC)c2)c2cccc(Cl)c2[nH]c1=O	none
O=C(c1ccc(Br)cc1)N1CCc2c([nH]c3ccccc23)C1c1cccnc1 (centres undefined)	Tg IFNy HTS -86
COC(=O)c1c(NC(=O)C(C)C)sc2c1C(C(=O)OC)CC2 (centres undefined)	Tg IFNy HTS -94
C[C@@H]1CCCCO[C@@H](CN(C)Cc2ccncc2)[C@@H](C)CN([C@@H](C)CO)C(=O)c2cc(NS(=O)(=O)c3ccc(Cl)cc3)ccc2O1	none
Cc1cc(CC(C)NC(=O)CN2CCCN(C)CC2)n[nH]1 (centres undefined)	none
O=C(C[C@@H]1CC[C@H]2[C@@H](COC[C@H](O)CN2C(=O)c2ccncc2)O1)Nc1ccc(-c2ccccc2)cc1	none
CO[C@@H]1CN(C)C(=O)c2cc(NC(=O)c3nc4ccccc4s3)ccc2OC[C@@H](C)NC[C@H]1C	none
COc1cccc(-n2c(=O)c(C(=O)NCc3ccccc3F)c(O)c3cccnc32)c1	none
CSc1sc(C2=NNC(O)(C(F)(F)F)C2)c2c1C(=O)CCC2(C)C (centres undefined)	Tg IFNy HTS -96
CC(c1nncn1-c1ccccc1)n1cccn1 (centres undefined)	none
c1cc2c(cc1OCC1CCN(Cc3cc4n(n3)CCNC4)CC1)CCC2	Tg IFNy HTS -87
CCOc1cccc(C2c3[nH]c4ccccc4c3CCN2C(=O)c2ccc(C)cc2)c1 (centres undefined)	Tg IFNy HTS -122
COc1ccc(Cl)cc1C(=O)NCCc1csc(-c2cccc(F)c2)n1	Tg IFNy HTS -90.1
Cc1ccc(S(=O)(=O)NCc2ccccc2)cc1	none
CCOc1ccc(-c2cc3c(=O)n(Cc4nc(-c5ccc(OC)cc5OC)oc4C)ccn3n2)cc1	none
O=C(Nc1cc(F)cc(F)c1)N1CCCC2(C1)Nc1cccnc1NC2=NC1CCCC1 (centres undefined)	Tg IFNy HTS -86
Cc1cc(C(F)F)nn1CC(=O)NCc1ccc(-c2ncncc2C(=O)N(C)C)cc1	none
O=C(Cc1ccc(O)cc1)NCCNC(=S)Nc1ccc(Cl)cc1	Tg IFNy HTS -96
CCCN1CCC(c2cc3c(ncn3C)c(-c3ccc(OC)cc3)n2)CC1	none
Cc1ccc(NC(=O)C(CC(C)C)NS(=O)(=O)c2ccc3[nH]c(=O)ccc3c2)c(C)c1 (centres undefined)	none
Cc1ccc(C(=O)N2CCC3(CCC(COCC4CC4)N3C)CC2)cc1 (centres undefined)	none
CCn1c(=O)c(-c2nc(-c3ccccc3F)no2)c(O)c2cc(F)ccc21	none
CCN1C(=O)CCc2cc(C(=O)N3CCCCC3)ccc21	none
COc1ccc(CN2CCC3(CCCN3S(=O)(=O)c3ccccc3)CC2)cc1F	none
Cc1nnsc1C(=O)N(Cc1ccccc1)C(C)C	none
CN(C)c1ccc(C2CC(=O)Nc3c2c(-c2cccnc2)nn3C)cc1 (centres undefined)	none
C[C@@H]1CCCCO[C@H](CN(C)Cc2ccncc2)[C@@H](C)CN([C@H](C)CO)C(=O)c2cc(NS(=O)(=O)c3ccc(Cl)cc3)ccc2O1	none
CN1CC2(CCN(C(=O)c3cc4cccc(Cl)c4n3C)C2)OC1=O (centres undefined)	none
O=c1[nH]cccc1-c1ccc2c(c1)OCCO2	none
Cc1oc(-c2ccc(Cl)cc2)nc1Cn1ccn2nc(-c3cccs3)cc2c1=O	none
O=C(c1cccc2ncccc12)N1CC2C[C@@H]3CC1C[C@H](C2)C3	none
Cc1cc(CNC(=O)c2cc3ccccc3s2)c2ccccc2n1	none
O=C(c1cccs1)N1CCC2(CC1)CC(OCC1CC1)CO2 (centres undefined)	none
